Bioassay records as filed in PubChem.
HT1080NT lethal = qHTS for induction of synthetic lethality in tumor cells producing 2HG: qHTS for the HT-1080-NT fibrosarcoma cell line; AID 686970, 2013; 360,000 compounds, 1.6% hits; HT-1080-NT fibrosarcoma viability, CellTiter-Glo ATP luminescence, 48 h; Potency, µM (top dose mostly 46.1 µM), inactives show at the top dose activity, negative = less viability, usual class: cytotoxic;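 further: NT is the 2HG producing partner of a matched IDH1 knockdown line; potency means the concentration at half of the fitted maximal effect; 0% = DMSO-treated cells and -100% = media-only wells without cells; nearly all actives have a fitted effect of over 55% in size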
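HT-1080-NT fibrosarcoma cells (2HG-overproducing), 750 cells/well in RPMI with 5% FBS, dosed after 2 h and incubated 48 h at 37C. CellTiter-Glo luminescence normalized to DMSO and no-cell wells; concentration-response curves fitted and classed.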
KB-3-1 tox = qHTS assay for MDR1-selective chemotherapeutics: Primary screen using the parental adenocarcinoma cell KB-3-1; AID 1347075, 2019; Potency, µM (series often up to 46.1 µM), usual class: cytotoxic; 400,000 compounds, 1.4% hits; KB-3-1 viability, CellTiter-Glo ATP luminescence, 72 h; further: potency means the concentration at half of the fitted maximal effect; nearly all actives have a fitted effect of over 60% in size
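Cytotoxicity measured as CellTiter-Glo luminescence after 72 h at 37 C. Compound titrations were pinned onto drug-naive KB-3-1 parental adenocarcinoma cells grown in DMEM with 10% FBS, and normalized data fitted to concentration-response curves.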
HT1080 IDH1KD tx = qHTS for induction of synthetic lethality in tumor cells producing 2HG: qHTS for the HT-1080-IDH1KD cell line | HT-1080 IDH1 knockdown viability, ATP luminescence, 48 h | Potency, µM (doses to about 46.1 µM), inactives show top-dose activity, negative = toxicity, most hits filed as cytotoxic | 360,000 compounds, 2% hits;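 further: potency means the concentration at half of the fitted maximal effect; 0% = DMSO wells and -100% = cell-free medium wells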
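Luminescent ATP read-out (CellTiter-Glo, 10 min at room temperature) after 48 h compound exposure at 37 °C gave viability of IDH1-knockdown HT-1080 cells. Activity was normalised to DMSO and cell-free wells, then fitted as concentration-response curves.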
KB-V1 cytotox = qHTS assay for MDR1-selective chemotherapeutics: Primary screen using the drug-selected MDR subline cells KB-V1. KB-V1 MDR cells viability, CellTiter-Glo, 72 h. Potency, µM (doses to about 46.1 µM), usual class: cytotoxic. 400,000 compounds, 3.4% hits. AID 1347076, 2019; further: potency means the concentration at half of the fitted maximal effect; nearly all actives have a fitted effect of over 60% in size
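Cytotoxicity toward P-gp-expressing KB-V1 cells was determined as loss of CellTiter-Glo luminescence after 72 h at 37 degrees C. Compounds were tested in quantitative HTS format across a concentration range, with curves fitted to normalized data.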
IL1B secr inh = qHTS for Inhibitors of Inflammasome Signaling: IL-1-beta AlphaLISA Primary Screen; THP-1 LPS/ATP IL-1B secretion, AlphaLISA, 16 h; active compounds read low; activity change, % at 57.5 µM; 360,000 compounds, 4.7% hits; in the data active means activity change below about -50%; inconclusive means mostly about -30% to -49%
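Secreted IL-1B measured by AlphaLISA bead assay after 16 h compound exposure of THP-1 cells; compounds (final up to 57.5 uM) added 1 h before LPS (250 ng/mL) and ATP (1.25 mM) stimulation; lower signal means less secretion.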
An asterisk follows results filed as active; i = inactive; ? = inconclusive; nt = no result shown; ! = a repeat was not active. A selection: hits, their analogues and other compounds. The true share with any hit is near 8.8%. Unless noted, the call rests on the fitted dose curve; in most records, active means well fitted curve in the direction sought with a large enough effect; inconclusive means small, poorly fitted or top-dose-only effect, or another doubt; inactive means no such curve, though single readings can be large; an effect the other way counts as inactive or inconclusive. Unless noted, on the % scale 0 is the no-effect control and ±100 the full control effect.

SMILES	HT1080NT lethal	KB-3-1 tox	HT1080 IDH1KD tx	KB-V1 cytotox	IL1B secr inh
CCOC(=O)C1(CCOc2ccccc2)CCN(Cc2cccc(O)c2)CC1	?	i	?	i	-86*
Nc1ccc2c3c(cccc13)-c1ccccc1-2	?	i	?	i	2
Cc1ccc(CNCCc2ccccc2F)cc1	3%	i	11%	i	-72*
C=CCN1C(=O)NC(=O)/C(=C/c2ccc(OC)c(CSc3ccccn3)c2)C1=O	-1%	i	0%	i	19
CCOC(=O)c1ccc(NC(=O)CCc2nc(-c3ccc(C)cc3)no2)cc1	?	i	?	i	-69*
Nc1c2c(nc3sc4c(c13)CCCC4)CCCCC2	-11%	?	-19%	i	-18
COCCO[C@H]1CC[C@@]2(C)C(=CCC3C2CC[C@@]2(C)C3CC[C@]2(C)O)C1 (stereo partly drawn)	-7%	i	-4%	?	-72*
COC(=O)C1=C(c2cc3ccccc3o2)C[C@@H]2CC[C@H]1N2C(=O)NCc1ccc(C(F)(F)F)cc1	21µM*	?	?	?	?
N[C@@]1(C(=O)O)CC[C@@H](C(=O)O)C1	19%	i	-1%	i	-8
CCSc1nnc(NC(=O)c2cccn(Cc3ccccc3Cl)c2=O)s1	nt	i	nt	i	nt
CSc1ccc(C(=O)C2CCCN(Cc3cccnc3)C2)cc1 (stereo not drawn)	?	i	-21%	?	-12
CC1(CCCc2ccc(N(CCCl)CCCl)cc2)NC(=O)NC1=O (stereo not drawn)	-1%	i	0%	i	1
O=C(Nc1ccon1)c1cccn(Cc2ccccc2)c1=O	nt	i	nt	i	nt
COc1ccc(NC(=O)N2CCN(c3nc(-c4cccc(OC)c4)cs3)CC2)cc1	-10%	?	?	12µM*	-93*
C[C@@H]1CC2C3CC=C4C[C@@H](O)CC[C@]4(C)C3CC[C@]2(C)[C@H]1O (stereo partly drawn)	2%	?	1%	?	91
O=C1C(=O)c2ccccc2-c2ccccc21	0.92µM*	5.2µM*	1.2µM*	4.1µM*	-108*
O=C1NC(=O)N(CCc2ccc(F)cc2)C(=O)/C1=C\C=C\c1ccccc1	14%	16µM*	19%	15µM*	-24
CCOC(=O)C1(CCc2ccccc2)CCN(Cc2cccc3c2OCO3)CC1	?	?	?	i	-85*
COc1ccc2c(c1)C1(C(=O)O)CC=CCC1(C(=O)O)C2 (stereo not drawn)	18%	i	14%	i	16
Cc1ccccc1[N+](=O)[O-]	nt	?	nt	i	26
O=c1c2ccccc2nc(-c2ccccc2)n1-c1cccc(O)c1	4%	i	8%	i	-16
COC(=O)C1CN(C#N)N(c2ccc(Cl)cc2)C12c1ccccc1-c1ccccc12 (stereo not drawn)	3.3µM*	5.2µM*	3.7µM*	12µM*	-97*
Cc1cc(C)n(-c2nc(SCCN(C)C)c3c4c(sc3n2)CCCC4)n1	7.9µM*	i	?	i	-78*
CCOc1ccc2nc(NC(=O)c3cccn(Cc4ccccc4)c3=O)sc2c1	nt	i	nt	i	nt
COc1cc([C@@H]2c3cc4c(cc3C[C@H]3COC(=O)[C@@H]32)OCO4)cc(OC)c1O	nt	?	nt	i	nt
SMILES	HT1080NT lethal	KB-3-1 tox	HT1080 IDH1KD tx	KB-V1 cytotox	IL1B secr inh
CCOC(=O)c1c(-n2c(C)cc(/C=C3\C(=O)NC(=O)N(C)C3=O)c2C)sc2c1CCCC2	14%	i	3%	23µM*	-73*
CC(=O)Nc1ccccc1C(=O)OCC(=O)c1ccc2ccccc2c1	?	i	-21%	15µM*	-8
CCCCc1nc2ccccc2c(=O)n1-c1ccc(Cl)cc1[N+](=O)[O-]	6%	i	?	4.1µM*	12
COc1cc2c(cc1OC)CN(c1ccc([N+](=O)[O-])c(C(F)(F)F)c1)CC2	?	i	?	i	-51*
COc1ccc(NC(=O)N2CCC3(CC2)OCCO3)cc1	5%	i	0%	i	2
COc1cc(C2c3cc4c(c(O)c3CC3COC(=O)C32)OCO4)cc(OC)c1OC (stereo not drawn)	0.0052µM*	0.0082µM*!	?	0.18µM*!	24
CC(C)c1ccc(OCC(=O)N2CCN(CCc3ccccn3)CC2)cc1	nt	i	nt	i	nt
CSCCC(c1nnnn1C1CCCC1)N1CCC(n2c(=O)[nH]c3ccccc32)CC1 (stereo not drawn)	3%	i	1%	23µM*	-10
O=C1COc2ccc(-c3csc(=Nc4ccc(OC(F)F)cc4)n3CC3CCCO3)cc2N1 (stereo not drawn)	?	?	?	2.9µM*	-65*
N#Cc1cn(C2OC(CO)C(O)C2O)c2ncnc(N)c12 (stereo not drawn)	?	0.0073µM*	0.21µM*	?	-108*
CN1CCN(c2oc(-c3ccc(COc4ccccc4)o3)nc2C#N)CC1	nt	i	nt	i	nt
Cc1ccccc1-n1c(-c2ccco2)nc2ccccc2c1=O	-12%	i	-16%	i	-17
Cc1ccc(Cn2cccc(C(=O)Nc3cc(C)on3)c2=O)cc1	nt	i	nt	i	nt
COC(=O)C1=C(c2ccc(-c3ccccc3)c(F)c2)C[C@@H]2CC[C@H]1N2C(=O)N1CCCC1	-19%	18µM*	-26%	?	-69*
COC(=O)C(NC(C)=O)(Nc1nc2c(C)cc(C)cc2s1)C(F)(F)F (stereo not drawn)	16µM*	?	13µM*	?	-9
C=CCN1C(=O)NC(=O)/C(=C/C=C/c2ccccc2)C1=O	?	i	21µM*	i	?
NC(N)=Nc1ccc2[nH]c3c(c2c1)C[C@@]1(O)[C@H]2Cc4ccc(O)c5c4[C@@]1(CCN2CC1CC1)C3O5 (stereo partly drawn)	12%	i	-6%	i	-20
O=C(COC(=O)Cc1ccccc1)NCCNC(=O)COC(=O)Cc1ccccc1	3%	i	0%	i	12
